Data as given in the supplement of paper PMC6555819.

system: VDR:RXRa (NR concentration 270 nM, RXRa partner concentration 90 nM); assay: PBM binding z-score (relative to random genomic background probes); higher = stronger binding; sequences stand for … in GC…GCGATTGACAGCGTAGAATGAAGG
Description: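 Protein-binding microarray (Agilent 4x180K custom design, double-stranded 60-nt probes: 5' GC cap, 34-nt variable region, 24-nt constant primer region; full probe sequence given). Purified or IVT nuclear receptor:RXRα heterodimers (3:1 NR:RXRα, mostly 270:90 nM) or homodimers were incubated for 1 h in PBS with 2% milk and no ligand, then detected with Alexa488 antibodies. Fluorescence from o1-orientation probes (~5 replicates averaged) was converted to z-scores against 500 random hg19 background probes. Variable regions are seed direct-repeat (DR0–DR5) sites, all their single-nucleotide variants and half-site ablations.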

Row | Sequence | PBM binding z-score
1 | GCGACTGGGGCACAGCAGGTTACCATAAGGTTGG | -0.208
2 | CCTACTGGGCCACGAAAGGTCAGTGATTCAGTGA | 1.72
3 | TCTAGTAGGTTAGGGGCATTCAGAATGGCGTCGA | 1.04
4 | CCTACTGGGCCACGAAAGATCATTGATTCAGTGA | -0.306
5 | CGAACTAGGTCAGAACAGGACAGCGAAGGATGAT | 0.817
6 | ATCGAAAGGTCGACGGTGAGTATACCCACCCGAA | 2.62
7 | TCATATAGCTAAAGGTGAAAGTCGAACGATATGA | 0.865
8 | CCGACTGGGGCAGAAAGGTTCCCATACCATCCGG | -0.573
9 | TCATATAGGTGATACAGGTGAAAGTCGGCATCTA | 1.19
10 | CCTTACGGGTCACTGGCAGGTTATAGCATTTGGA | 3.81
11 | ACTAGTTGGTCAGCTGTGGTCACACACAATTCGG | 0.029
12 | ACTAGTTGGTCTGCTGAGGTCACACACAATTCGG | 3.54
13 | TCTAGTTGGTCAAAGGACACACACTCGAAATGCG | 1.05
14 | TCATATAGGTAAAGGTGAAAGACGAACGATATGA | 0.914
15 | TCGAGTAGGTTAGTCGGGGCATGCAGCCAACATA | 1.24
16 | TCTCGGAGGACACGAAAGCTCAGAGCTCGACATC | -0.282
17 | TCGCCTAGGTCAGATCGGGCCAGTATACGCTATA | 0.717
18 | ACTATTAGTTGACTTAGGGCGACCGATACGACGC | 0.175
19 | CGTCCAATGTCATAGGAGGTCAGTGAAGACAGAT | 3.45
20 | CAAACTAGGTCAAAGGTCAATGTCGAGCCAACCA | 6.33

Row | Sequence | PBM binding z-score
21 | TCTACCAGGCCAGAGGGTCACTCAAGAGGTACGG | 2.1
22 | CCTCGGAGGACAGAAGGTCAGAGATGTCCGCTTT | 1.28
23 | TCATATAGGTAAACAGGCGAAAGTCCGTAAGTTA | 1.13
24 | CTCGAAAGGTAGTGCTCAGGTGAGTATACCAAAC | -0.361
25 | GCTAGCAGGCCATTTGGGTCCCTCAATGACGGGC | -0.73
26 | TATACAGGGTCGAAGGCCAGAGTACGAATGTCGA | 1.56
27 | ATCTCTAGGTAAGACTCAGTTAAGTGAAGAACGC | 0.511
28 | CAGCCTAGGTCAGGGCTAGTATAGGAGGAACGTT | -0.00307
29 | CGAACTAGGTCAAGGAGAGTGAATCTCCGCACGC | 1.33
30 | CCAGACTGGTGAAAGGTAACTCAGTCTGGTACGC | -0.0185
31 | TATACAGGGTCAAAGGCCATAGTACGAATGTCGA | 5.08
32 | CAAACTAGGTCAAGGTCAGAGTCGGTTTGTGCCA | 3.93
33 | ATCTCTTGGTAACAAGTTCAGTGAAAGAGAGGAC | 1.84
34 | TCTCGCAGGACACGAAGGTCAGAGCTTTCCAGAG | 1.57
35 | CTCGAAAGGTCGGTTGAGGTGAGTATCCGGATAA | 2.13
36 | TATATTAGTTGATTAGGGCAACCGAAACAGCGGA | 0.452
37 | AGTCAAAGTTCATCTAGGTAAAGTAAGATATGCT | 4.84
38 | CGTCCAAGGTCAGCAGGTCAGTGCAAGCGACGTG | 3.93
39 | CCGTGTAGGTTATGGGGCATTCAGGCAACGGTGA | 0.11
40 | TCTCGTTGGTCACGGAGGTCACACACGACGGGTA | 5.96
